# Experimental data from the supplement of paper PMC10681739.
# Biological target: T1, ETS1 (UniProt P14921)
# T1 sequence: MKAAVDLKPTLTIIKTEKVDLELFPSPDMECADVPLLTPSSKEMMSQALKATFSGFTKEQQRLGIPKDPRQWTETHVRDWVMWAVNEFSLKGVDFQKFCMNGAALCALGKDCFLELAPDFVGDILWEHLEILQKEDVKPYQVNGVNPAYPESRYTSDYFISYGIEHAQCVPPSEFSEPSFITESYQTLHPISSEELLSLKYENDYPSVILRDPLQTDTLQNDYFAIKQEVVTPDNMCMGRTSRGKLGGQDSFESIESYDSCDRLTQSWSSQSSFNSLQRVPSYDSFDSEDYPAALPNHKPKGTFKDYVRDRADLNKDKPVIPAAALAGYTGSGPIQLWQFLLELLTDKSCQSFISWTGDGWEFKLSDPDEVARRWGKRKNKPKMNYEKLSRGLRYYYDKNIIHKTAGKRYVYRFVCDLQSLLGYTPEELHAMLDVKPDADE
# Assay: ETS1 binding intensity (PBM fluorescence), ETS1 alone (arbitrary fluorescence units); higher = stronger binding
# Settings: ETS1 concentration 1 nM; RUNX1 concentration 0 nM
row,Sequence,ETS1 binding intensity
1,CCCATTTCCTGCTCTCCAGAGTTAACCACTGAAGTC,815
2,CGGCGCTCGCGGAAGTGCCGCGGTGCCTGCTCTGCA,796
3,GCCCCGGAAGTGGCCCGGCTGTTGGCCGCAGCGGGA,2810
4,GCAGTCAGAAGGTGCGGATGCGGTAAGGTATGCGCT,1130
5,CAGCCAGCCAGGAAGCAGGGGCTGCGGGGCTGACAG,691
6,ATCTTACCCCGGAAATGACAACAGTGCCGCAAACTG,7580
7,CTGCGTCCCGGAAGGAGCGAGCTTGCGGAGCGTGAA,710
8,TGGGCAGGAAGTGGTATCTGATTGTGGTTTTGATTT,3960
9,GTTGGGAGGCGCACATCCGGCGGTTACCCGGTGCTT,2360
10,GGCTTGATTGAACGAGGATGTGGTTCTTGGGTGGGA,686
11,GCGCGGACAGAGAAAGGATGTGGTATAGCAGAAAGT,1500
12,TGGGGTTTCCTGGGGAGAAACTTAGCCCTACCACAC,527
13,AACAGGCAAAGGACAGGATGTGGTGAGCGTCGGCCC,4150
14,ATTAAAGACTTCCGTGCAAGACCACAGCTGCCTGAC,555
15,ACACCCCAGGAAGTGGCAGAGACCACAACAAGTCAG,704
16,GCTAAAGGAAGCTCTGTACAGCTGTGGTAAGGTGGC,552
17,TGAATCATCCTGAGTTACCCGTTCTGTAACCGCCCC,490
18,AGGCAGGGAAGTGGCGCAGAGGAGACCACAGGACAC,563
19,TCAGGGTCAGCAGGAGGAAACCACGCACTACATGCT,437
20,GCGCACACATGCTTCCTGTGGTGACTGGGCGCTTCA,527
21,GCCCCCATGCTTCCTGTTGTGGGAGATGAAGTGTGG,1710
